This note sets out measurements from PubChem BioAssay (NCI).

About 83,000 compounds went through this panel and 20% of them were active in at least one assay; those are over-represented in the sample as a whole.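 Results are percent growth after 48 hours of single-concentration exposure. 100 means growth as in untreated cells, lower positive values show inhibition; negative values down to -100 show cell death.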 Values without a mark were called inactive. Calls of active or inactive are those of the source. Rule for the calls: active = growth percent below 10; inactive = the rest.

Common to all, as to test: NCI-60 one-dose screen, 48 h (100 = growth as untreated, 0 = no growth, -100 = all killed)
Common to all, as to settings: 10 µM unless noted

In experiment [1] the test system is HCT-15 colon.
In experiment [2] the test system is HT29 colon.
The subject of experiment [3] is SNB-75 CNS.
In experiment [4] the test system is SNB-19 CNS.
Experiment [5] concerns U251 CNS.
In experiment [6] the test system is PC-3 prostate.
Experiment [7] has as its system SK-MEL-5 melanoma.
In experiment [8] the test system is UACC-62 melanoma.
Experiment [9] has as its system LOX IMVI melanoma.
Experiment [10] concerns SK-MEL-28 melanoma.
The test system of experiment [11] is SK-MEL-2 melanoma.
Experiment [12] deals with EKVX NSCLC.
The subject of experiment [13] is SN12C renal.
For experiment [14], the system named is UO-31 renal.
In experiment [15] the test system is TK-10 renal.
Experiment [16] has as its system ACHN renal.
The test system of experiment [17] is CAKI-1 renal.
Experiment [18] deals with A498 renal.
In experiment [19] the test system is CCRF-CEM leukemia.
The subject of experiment [20] is MOLT-4 leukemia.

For the molecule `Cc1ccc(C2CC(c3cccc(Nc4ccncc4)c3)=NN2c2cc(Cl)cc(Cl)c2)cc1` (stereo not given), the growth in [1] was -65.6% (active); in [2], -7.29% (active); in [3] it was 70.2%; in [4], 84.9%; in [5], -48.8% (active); in experiment [6] it was 33.8%. Besides, the growth in experiment [7] is 68.8%; in experiment [8], 99.4%; in experiment [9], -87.3% (active); in experiment [10], -72.7% (active); in [11], 96.4%; in experiment [12] it was 77.3%. The growth in experiment [13] is 52.4%; in [14], 51.8%; in experiment [15], 72.7%; in experiment [16], -61.9% (active); in [17] it was -38.8% (active); in [18] it was 77.6%. In addition, the growth in experiment [19] was 7.28% (active); in experiment [20], 1.74% (active).
On to `COc1ccc(C(=O)c2cc3c(N)c(C(=O)Nc4cccc5ccccc45)sc3nc2C)cc1`, for which the growth in experiment [1] is 18.9%; in experiment [2], -68.5% (active); in [3] it was -11.3% (active); in [4] it was 30.4%; in experiment [5], 10.5%; in experiment [6], 24.5%. Also, the growth was -12.3% (active) in [7]; 31.8% in [8]; 23.7% in experiment [9]; 59.3% in [10]; 37.4% in experiment [11]; 36% in [12]. Besides, the growth in experiment [13] is 22.5%; in experiment [14], 36.3%; in experiment [15], 60.5%; in [16] it was 30.5%; in experiment [17], 20.9%; in experiment [18], -7.9% (active). For the same molecule, the growth in [19] was 8.02% (active); in [20], 13.8%.
`CN1CCN(c2c(F)cc(NC3=C(Cl)C(=O)c4ncccc4C3=O)cc2F)CC1`: the growth in experiment [1] is 63.3%; in experiment [2], 104%; in experiment [3], 87.8%; in experiment [4], 101%; in [5], 103%; in experiment [6], 88.5%. The growth is 100% in experiment [7]; 100% in [8]; 5.89% (active) in [9]; 69.8% in [10]; 99.2% in experiment [11]; 91% in experiment [12]. Further, the growth is 84.2% in [13]; 34.3% in experiment [14]; 66.9% in [15]; -63% (active) in experiment [16]; 62.2% in experiment [17]; 88.1% in experiment [18]. Besides, the values for the growth in experiment [19] and in experiment [20] were 5.66% (active) and 0.45% (active), respectively.
In the case of `CCc1nc(C)cn1C(=O)OCc1nc2nc(Cl)nc(N3CCOCC3)c2[nH]1`, the growth in experiment [1] was -28.1% (active); in experiment [2], -63.1% (active); in [3], 1.78% (active); in experiment [4], 55.8%; in [5], -55.3% (active); in [6] it was -63.5% (active). Further, the growth is -35.8% (active) in experiment [7]; -88.4% (active) in [8]; -80.9% (active) in experiment [9]; -89.6% (active) in [10]; -90.9% (active) in [11]; 48.2% in [12]. Also, the growth in [13] was -21.3% (active); in experiment [14], -100% (active); in experiment [15] it was -91.5% (active); in experiment [16] it was -100% (active); in experiment [17], -80% (active); in experiment [18], 22.1%. The figures for the growth in experiment [19] and in experiment [20] were -5.27% (active) and 6.91% (active), respectively.
In the case of `COc1ccc(-c2nc(N/N=C/c3c[nH]c4ccccc34)nc(N3CCOCC3)c2C#N)cc1`, the growth in experiment [1] is 44.1%; in [2] it was 51.4%; in experiment [3], 61.6%; in [4], 109%; in [5], 58.7%; in experiment [6], 74.3%. The growth in [7] was 101%; in experiment [8], 106%; in experiment [9] it was 102%; in [10], 41.3%; in experiment [11], 97.8%; in experiment [12] it was 99.8%. Also, the growth in experiment [13] is 92.2%; in [14], 63.7%; in experiment [15], 104%; in experiment [16], 76.1%; in experiment [17], 98%; in experiment [18] it was 51.2%. In addition, the growth is 56.9% in experiment [19] and 55.6% in [20].
Regarding `COc1ccc(-c2nc(SC(C)C)nc(NNC(N)=O)c2C#N)cc1`, the growth in experiment [1] is 58.6%; in experiment [2] it was 106%; in experiment [3] it was 59.1%; in experiment [4], 89%; in [5], 93.5%; in [6] it was 75.9%. Besides, the growth in [7] was 89.1%; in [8], 85.8%; in experiment [9] it was 76.7%; in [10], 93%; in experiment [11] it was 92.9%; in [12], 99.2%. Also, the growth was 83.9% in experiment [13]; 68.2% in [14]; 97.1% in experiment [15]; 90.1% in experiment [16]; 72.2% in experiment [17]; 90.2% in experiment [18]. Further, the growth in experiment [19] was 88.3%; in [20], 78.6%.
For `C=C(C)[C@@H]1CC[C@]2(C(=O)NCCCN(CCC#N)CCC#N)CC[C@]3(C)[C@H](CC[C@@H]4[C@@]5(C)CCC(=O)C(C)(C)[C@@H]5CC[C@]43C)[C@@H]12`, the growth in experiment [1] was 101%; in experiment [2], 99.1%; in [3], 92%; in experiment [4], 98.9%; in experiment [5], 94.1%; in [6], 94.4%. The growth was 102% in experiment [7]; 99.6% in experiment [8]; 101% in experiment [9]; 107% in experiment [10]; 105% in experiment [11]; 91% in experiment [12]. Besides, the growth is 98.2% in [13]; 87.3% in [14]; 98.4% in experiment [15]; 107% in experiment [16]; 94.4% in experiment [17]; 102% in experiment [18]. Besides, the growth in experiment [19] is 106%; in [20], 110%.
For `Cn1c(COC(=O)N2CCCCC2)nc2c(N3CCOCC3)nc(-c3ccccc3)nc21`, the growth in experiment [1] was -43% (active); in experiment [2], -33.4% (active); in [3], -85.4% (active); in experiment [4], 17.7%; in experiment [5] it was -70.9% (active); in experiment [6] it was -57.5% (active). For the same molecule, the growth in [7] was -95.6% (active); in experiment [8], -92.7% (active); in experiment [9], -90.4% (active); in experiment [10] it was -96.8% (active); in experiment [11], -79.6% (active); in experiment [12], -59.4% (active). In addition, the growth is -86.1% (active) in experiment [13]; -99.3% (active) in experiment [14]; -86.2% (active) in [15]; -100% (active) in experiment [16]; -88% (active) in [17]; -21.7% (active) in experiment [18]. Moreover, the figures for the growth in experiment [19] and in experiment [20] were -6.4% (active) and -5.2% (active), respectively.
